Screening results from PubChem BioAssay.
GRK2 aptamer HTS: compounds blocking aptamer binding on GRK2 – biochemical, human GRK2, bead flow cytometry, HTS, primary screen | FAM-aptamer displacement from GRK2 | inhibition of aptamer binding, % at 10 µM | 0.59% of 330,000 active | AID 488847, 2010;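 active means inhibition of aptamer binding above 40%, roughly 3 SD of noise, on plates passing a quality check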;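 further: median bead fluorescence of bound FAM aptamer so fluorescent compounds give negative values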
NOD2 RIPK2 PPI: NOD2-RIPK2 binding disruptors in cells, primary screen, fluorescence, CHO cells, BLA complementation; 0.38% of 360,000 active; CCF4 ratio; AID 624267, 2012; inhibition, % at 4.98 µM; in the data active means inhibition above about 21%;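 further: 0% = vehicle only and 100% = reference blocker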
TMEM16A inh: TMEM16A chloride channel inhibitors, primary screen, cell-based, HTS | HEK293 TMEM16A/YFP iodide influx fluorescence, ionomycin | normalized B-score (activity score, 25-100; higher = stronger inhibition) at 10 µM | 1.2% of 310,000 active;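 active means ratio plate-corrected score three or more library SD toward inhibition, starting fluorescence score within five deviations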;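 further: score derived from kinetic fluorescence span divided by baseline fluorescence per well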
TLR9-MyD88 block: inhibitors of TLR9-MyD88 association in cells, primary screen, cell-based, CHO, BLA complementation, fluorescence. Toll-like receptor 9 (Homo sapiens) + Myeloid differentiation primary response protein …. CCF4 FRET ratio. inhibition, % at 4.98 µM. 0.21% of 340,000 active. AID 504734, 2011;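 active means inhibition above the mean over all tested compounds plus 3 SD, cut at about 21% in these data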;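 further: 0% = DMSO only wells and 100% = clavulanate BLA inhibitor control wells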
TLR4 MyD88 comp: inhibitors of TLR4-MyD88 association in cells, primary screen, cell-based, HeLa CL3-4, BLA complementation, FRET ratio; Toll-like receptor 4 (Homo sapiens) + Myeloid differentiation primary response protein …; HeLa CL3-4 TLR4/MyD88 BLA complementation; inhibition, % at 8.4 µM; 0.18% of 200,000 active; AID 861, 2007; in the data active means inhibition above about 25%;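 further: 0% = vehicle and 100% = reference inhibitor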
Target sequence (O00206 whole entry, looked up): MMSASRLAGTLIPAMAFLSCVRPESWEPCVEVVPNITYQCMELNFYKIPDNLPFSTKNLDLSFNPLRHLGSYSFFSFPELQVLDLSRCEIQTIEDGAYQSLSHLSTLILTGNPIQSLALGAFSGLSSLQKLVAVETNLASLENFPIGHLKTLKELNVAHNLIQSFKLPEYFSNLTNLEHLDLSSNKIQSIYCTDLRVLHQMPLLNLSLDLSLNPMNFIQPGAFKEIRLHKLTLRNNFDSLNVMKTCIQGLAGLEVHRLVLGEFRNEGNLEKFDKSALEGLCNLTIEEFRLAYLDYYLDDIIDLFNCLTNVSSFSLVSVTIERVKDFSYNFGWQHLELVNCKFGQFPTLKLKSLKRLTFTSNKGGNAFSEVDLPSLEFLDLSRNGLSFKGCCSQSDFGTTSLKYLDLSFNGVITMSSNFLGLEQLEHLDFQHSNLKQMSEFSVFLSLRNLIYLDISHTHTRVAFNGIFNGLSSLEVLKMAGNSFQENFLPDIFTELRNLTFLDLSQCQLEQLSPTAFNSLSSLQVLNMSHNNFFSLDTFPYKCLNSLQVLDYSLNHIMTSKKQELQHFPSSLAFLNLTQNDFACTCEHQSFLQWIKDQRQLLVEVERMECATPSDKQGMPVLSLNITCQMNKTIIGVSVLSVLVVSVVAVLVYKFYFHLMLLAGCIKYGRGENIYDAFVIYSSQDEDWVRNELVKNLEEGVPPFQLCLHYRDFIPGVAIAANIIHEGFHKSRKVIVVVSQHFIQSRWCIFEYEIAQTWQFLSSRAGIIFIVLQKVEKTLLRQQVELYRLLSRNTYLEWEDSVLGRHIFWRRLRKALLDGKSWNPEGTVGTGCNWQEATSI
Target sequence (Q99836 whole entry, looked up): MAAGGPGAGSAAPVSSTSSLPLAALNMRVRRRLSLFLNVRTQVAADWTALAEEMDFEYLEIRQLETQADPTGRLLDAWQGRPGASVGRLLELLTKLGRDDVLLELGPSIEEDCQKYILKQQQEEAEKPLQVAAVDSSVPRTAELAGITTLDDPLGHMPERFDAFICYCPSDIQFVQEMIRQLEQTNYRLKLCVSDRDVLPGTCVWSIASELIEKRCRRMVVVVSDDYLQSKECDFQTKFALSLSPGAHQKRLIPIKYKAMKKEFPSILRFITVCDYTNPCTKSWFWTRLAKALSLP
ANO1 activ: TMEM16A chloride channel activators or potentiators, primary screen, cell-based, HTS | Anoctamin-1 (Mus musculus), Q8BHY3 | HEK293 TMEM16A/YFP-H148Q/I152L, iodide quench fluorescence; hits give low values | B-score at 10 µM | 0.3% of 340,000 active | AID 623877, 2012;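 active means fluorescence-ratio B-score plate-corrected deviation score at least 3 library SD below zero, with starting fluorescence score within 5 deviations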;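 further: channel opened by trigger with iodide after compound preincubation; score built on the fluorescence ratio of max minus min over baseline; more negative score means more quench and so TMEM16A activation or potentiation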
GRK2 CP1: GRK2 aptamer-displacing inhibitors, retest, confirmation, biochemical, cherry pick 1, bead flow cytometry. 4% of 2,000 active. AID 504451, 2011. bead-bound GRK2, FAM-aptamer displacement. aptamer displacement, % at 10 µM. shares compounds with GRK2 aptamer HTS;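 active means aptamer displacement above 40%, near three times the noise of non-fluorescent compounds, on plates passing quality checks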;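 further: negative values mostly reflect intrinsic compound fluorescence rather than true enhancement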
Aptamer quench SP: quenches fluorescent RNA aptamer, GRK2 hit artifact. shares compounds with GRK2 aptamer HTS. Carboxyfluorescein RNA aptamer on beads, flow cytometry quenching; hits give low values. fluorescence response (% of DMSO), % at 10 µM. 2,000 tested, under 10 active;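 active means compounds that quench the bead-bound fluorescent RNA probe, cutting fluorescence to under half of the solvent control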;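 further: counterscreen run without GRK2 so only probe quenching by compound is measured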
GRK2 confirm 2: GRK2 aptamer-displacing inhibitors, hit retest, confirmation, biochemical, cherry pick 2, bead flow cytometry. 360 tested, under 10 active. inhibition of aptamer binding, % at 10 µM. bead-bound GRK2, FAM-aptamer displacement. shares compounds with GRK2 aptamer HTS;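 active means inhibition of aptamer binding above 40%, about triple the noise seen with nonglowing compounds, on plates passing quality control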;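 further: negative values mostly come from compounds that fluoresce themselves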
FAM quench CP2: aptamer fluorescence quenching in GRK2 counter-screen; shares compounds with GRK2 aptamer HTS; carboxyfluorescein RNA aptamer beads, flow cytometry quenching; hits give low values; fluorescence response vs DMSO, % at 10 µM; 360 tested, under 10 active;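 active means response vs DMSO under 50%, meaning signal dropped by over half, treated as fluorescence quencher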;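 further: labelled aptamer on streptavidin beads without GRK2 as a quench counter-screen; 100% = bead fluorescence of DMSO wells and lower means quenching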
The depositor's hits bear a star; i = inactive; . = not tested or not shown. Sampled rows, rich in hits. Any-hit rate of the full collection: about 2.2%.

SMILES	GRK2 aptamer HTS	NOD2 RIPK2 PPI	TMEM16A inh	TLR9-MyD88 block	TLR4 MyD88 comp	ANO1 activ	GRK2 CP1	Aptamer quench SP	others
CCCCN(C)C(=O)c1cc2c(Cl)nc3ccccc3c2s1	49*	-11	i	-21	.	i	0	102
Cc1cccc(C(=O)N=c2sccn2C)c1[N+](=O)[O-]	2	-7	i	1	.	i	.	.
CCOC(=O)c1cc(-c2cccc(C(F)(F)F)c2)nc2nc(SC)[nH]c(=O)c12	0	-9	i	-3	-4	i	.	.
O=C(c1cccs1)N1CCc2c([nH]c3ccccc23)C1c1ccc(Cl)cc1 (stereo unspecified)	0	0	i	-6	-18	i	.	.
c1ccc2c(c1)CSc1ccccc1N2	97*	-4	i	.	.	i	-4	97
O=C(CNC(=O)c1ccccc1F)N/N=C/c1ccc2c(c1)OCO2	82*	10	i	10	.	i	-2	101
CCC(C(=O)OC)n1cnc2c(nnn2-c2ccc(F)cc2)c1=O (stereo unspecified)	1	-9	i	-1	.	i	.	.
COC(=O)c1sc(NC(=O)COc2cccc(C)c2)nc1C	72*	-4	i	-4	0	i	.	.	GRK2 confirm 2=-12;FAM quench CP2=105
O=C(NCCOc1ccccc1)C1C(=O)Nc2ccccc2C(=O)N1C1CCCCC1 (stereo unspecified)	.	-5	.	.	.	.	.	.
CN1CCN(c2ccc(-c3cccc(NC(=O)COc4ccccc4)c3)nn2)CC1	0	-17	i	0	.	i	-11	96
CCc1ccc(OC)c(S(=O)(=O)Nc2ccc(Cc3ccncc3)cc2)c1	0	-50	i	7	.	i	.	.
CS(=O)(=O)c1cccc(C(=O)OCC(=O)c2ccc3c(c2)OCCO3)c1	.	1	.	2	.	i	.	.
Cc1ccc(S(=O)(=O)N2CCC(=O)N([C@H](COCc3cccc(Cl)c3)Cc3ccccc3)CC2)cc1	.	-7	.	.	.	.	.	.
COc1ccc(-n2nc(C(=O)NCc3cc(OC)ccc3OC)c3c4ccccc4n(C)c3c2=O)cc1	77*	-11	i	-7	3	i	-2	102
CC(C)Cc1cc(C(=O)Nc2ccc3c(c2)OCO3)no1	74*	-5	i	1	10	i	-17	94
C/C(Cn1nnc2ccccc21)=N\OC(=O)c1ccccc1C	75*	-4	i	3	-15	i	-17	96
O=C(CSc1cn(CCNC(=O)c2cccs2)c2ccccc12)NC1CCCC1	0	-2	i	2	8	i	.	.	GRK2 confirm 2=0;FAM quench CP2=106
Fc1ccc2cc(-c3ccccc3F)ncc2c1	100*	-8	.	-18	.	i	.	.	GRK2 confirm 2=-33;FAM quench CP2=103
COc1ccc(CCN2C(=O)CCC2(C)c2nnnn2-c2ccc3c(c2)OCCO3)cc1OC (stereo unspecified)	.	6	.	.	.	.	.	.
O=C(NCc1cccnc1)c1cc(C2CCCN(S(=O)(=O)c3cccs3)C2)on1 (stereo unspecified)	.	-5	.	.	.	.	.	.
Cc1ccc(NC(=O)c2ccc(-n3cncn3)c([N+](=O)[O-])c2)cc1	2	3	i	0	3	i	.	.
Cc1nc2c(ccc3c2ccc2nc(C)sc23)s1	2	.	i	.	5	.	.	.	GRK2 confirm 2=15;FAM quench CP2=100
CN(C)S(=O)(=O)c1cccc(COc2ncnc3c(Cl)cc(Cl)cc23)c1	90*	-2	i	-3	.	-9.5*	0	102
COc1ccc(C(CNS(=O)(=O)c2ccc(C)cc2)N2CCN(C)CC2)cc1 (stereo unspecified)	0	4	i	-8	.	i	.	.
COc1ccc(-n2nnnc2C2(C)CCC(=O)N2Cc2ccccc2)cc1 (stereo unspecified)	.	2	.	.	.	.	.	.
SMILES	GRK2 aptamer HTS	NOD2 RIPK2 PPI	TMEM16A inh	TLR9-MyD88 block	TLR4 MyD88 comp	ANO1 activ	GRK2 CP1	Aptamer quench SP	others
O=C(O)CNS(=O)(=O)c1ccc2c3c(cccc13)C(=O)N2	78*	5	i	-2	.	i	-1	100
O=C(c1ccc2nc(-c3ccco3)c(-c3ccco3)nc2c1)N1CCN(c2ncccn2)CC1	45*	0	i	6	-5	i	3	94
CCC1=NN(C(=O)Cc2ccc(OC)c(OC)c2)C(O)(C(F)(F)F)C1 (stereo unspecified)	3	-3	i	-3	0	i	.	.
Cc1c(N2C(=O)/C(=C\c3ccc(N(C)C)cc3)N(C)C2=S)c(=O)n(-c2ccccc2)n1C	0	-2	i	-8	1	i	.	.
CC(=O)/C=N/Nc1ccccc1	0	-1	i	-7	6	i	.	.
COCCNC(=O)C1(C)CCN(C(=O)c2ccc(C(F)(F)F)nc2C)C1 (stereo unspecified)	.	1	.	.	.	.	.	.
CCC(=O)N(c1ccc(C(=O)O)cc1)c1nc(-c2ccc(OC)cc2)c(C)s1	2	-5	i	11	-9	i	.	.
COCCNC(=O)C1(C)CCCN(CC(=O)c2ccc(OC)cc2)C1 (stereo unspecified)	.	-35	.	.	.	.	.	.
COc1ccc(C(=O)NNC(=O)CSc2nc3c([nH]2)c(=O)n(C)c(=O)n3C)cc1	100*	-9	i	-15	2	i	2	97
NS(=O)(=O)c1ccc(NC(=S)N2CCN(c3ccccc3Cl)CC2)cc1	48*	5	i	-5	-11	i	.	.	GRK2 confirm 2=2;FAM quench CP2=334
Cc1cccc2c(C(=O)n3cccn3)cc(-c3ccccc3Cl)nc12	3	-6	i	-21	-1	i	-1	98
CC1=C(C(=O)N2CCCCCC2)CC(CC(=O)NCCCN(C)C)C(=O)N1Cc1ccc(F)cc1 (stereo unspecified)	.	-13	.	.	.	.	.	.
CCCn1c(CN2CCCCC2CC)nc2c1c(=O)n(C)c(=O)n2C (stereo unspecified)	47*	2	i	3	7	i	1	100
